Reference: PubChem BioAssay (NCI)
Compounds without any hit were thinned out: in the full panel of roughly 79,000, 15% have a hit. Activity calls are given as the source filed them. Rule as the data show it: active = growth inhibition above about 70%; inactive = the rest.

Assays:
[1] = NCI Yeast Anticancer Drug Screen. Data for the rad50 strain (AID 155);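 also: 0% = growth of vehicle-only cultures of the same strain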; details: S. cerevisiae rad50 strain growth inhibition; at 50.0 µM; stronger effect = higher value
How it was run: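 Growth of the mutant yeast was measured after compound exposure and referenced to vehicle-treated cultures.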

[2] = NCI Yeast Anticancer Drug Screen. Data for the mec2-1 strain (AID 157); details: S. cerevisiae mec2-1 strain, at 50.0 µM, stronger effect = higher value
How it was run: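 Test agents were screened against the mec2-1 yeast strain, with defined DNA repair or cell cycle alteration. Growth was scored as inhibition against vehicle-only controls.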

[3] = NCI Yeast Anticancer Drug Screen. Data for the sgs1 mgt1 strain (AID 161);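 also: 0% = growth of cultures given vehicle only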; details: S. cerevisiae sgs1 mgt1 strain, at 50.0 µM, stronger effect = higher value
How it was run: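 Read-out: growth inhibition vs vehicle controls. Cells: mutant yeast strain deficient in DNA damage repair.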

[4] = NCI Yeast Anticancer Drug Screen. Data for the cln2 rad14 strain (AID 165);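 also: 0% = growth equal to vehicle treated cultures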; details: S. cerevisiae cln2 rad14 strain, at 50.0 µM, stronger effect = higher value
How it was run: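 Growth of compound-exposed yeast (cln2 rad14 genotype) measured and expressed as inhibition relative to vehicle.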

[5] = NCI Yeast Anticancer Drug Screen. Data for the bub3 strain (AID 167); details: S. cerevisiae bub3 mutant strain, at 50.0 µM, stronger effect = higher value
How it was run: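 Whole-cell yeast assay. The mutant strain was incubated with compounds, and growth inhibition was determined by comparison with vehicle-treated cells.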

[6] = NCI Yeast Anticancer Drug Screen. Data for the mlh1 rad18 strain (AID 175); details: S. cerevisiae mlh1 rad18 strain growth inhibition; at 50.0 µM; stronger effect = higher value
How it was run: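 In this whole-cell yeast screen, a strain with altered DNA damage repair is challenged with compound, and its growth is measured against matched vehicle-treated controls.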

Measured: growth inhibition

CN(C)CCNC(=O)CN
inactive: [1] 0.15% | [2] -12.2% | [3] 4.1% | [4] -0.6% | [5] 5.9% | [6] 2.75%

Clc1ccc2c(N3CCC(CCC4CCN(c5ncnc6cc(Cl)ccc56)CC4)CC3)ncnc2c1
inactive: [1] -17.9% | [2] -21.6% | [3] -7.4% | [4] -39.4% | [5] -14.6% | [6] -14.2%

C[n+]1cccc2cccc(N)c21
inactive: [1] 22.1% | [2] 0.1% | [3] 11.3% | [4] -5.65% | [5] 15.5% | [6] 5.6%

CC(=O)OCC12C(OC(C)=O)C(=O)C3C(OC(C)=O)C14OC3(C)COC(=O)c1cccnc1C(C)C(C)C(=O)OC(C(OC(C)=O)C2OC(C)=O)C4(C)O (configuration not stated)
inactive: [1] -24.6% | [2] -31.4% | [3] -24.1% | [4] 7.85% | [5] -16.1% | [6] -85%

COc1ccc(C2OC3=C(Nc4ccc([N+](=O)[O-])cc4N3)C2=O)cc1OC (configuration not stated)
inactive: [1] -9.75% | [2] -24.2% | [3] -16.1% | [4] -3.7% | [5] -32.5% | [6] -0.7%

Oc1ccc(C2=NNC(c3ccc(O)cc3)=NN2)cc1
inactive: [1] 12.7% | [2] 11.9% | [3] 17% | [4] 21.1% | [5] 12.8% | [6] 10.1%

CC1C(c2ccccc2)NC(c2ccccc2)C(C)C1(O)c1ccccc1 (configuration not stated)
inactive: [1] 10.3% | [2] 5.3% | [3] 11.6% | [4] -23.1% | [5] 11.1% | [6] 16.4%

CC(=O)N(C)CC(c1c(C)[nH]c2ccccc12)c1c(C)[nH]c2ccccc12
inactive: [1] 15.3% | [2] -12.3% | [3] 2.2% | [4] -4% | [5] 18% | [6] 40.7%

COc1cc(O)c2c(=O)c(OC)c(-c3ccc4c(c3)OCO4)oc2c1
inactive: [1] 4.6% | [2] 6.2% | [3] -9.85% | [4] 2.35% | [5] -24.2% | [6] -44.4%

Clc1ccc2c(c1)-c1c3c(nn1-c1ccccc1)-c1ccccc1SC3O2 (configuration not stated)
inactive: [1] 23.3% | [2] 10.6% | [3] 17.9% | [4] 19.3% | [5] -1.5% | [6] -13.6%

OC1c2ccccc2CC1Br (configuration not stated)
inactive: [1] -4.8% | [2] -3.8% | [3] -9.25% | [4] -25.4% | [5] 7.65% | [6] -8.15%

Cc1ccc2c(c1)C(c1ccccc1)(c1ccccc1)N(c1ccccc1)S2(=O)=O
inactive: [1] 51.2% | [2] 34.2% | [3] 64.7% | [4] 25.2% | [5] 20.5% | [6] 58.6%

Cc1ccc(N=Nc2c(O)ccc3n[nH]nc23)cc1
inactive: [1] 2.75% | [2] 0.2% | [3] 31.9% | [4] -46% | [5] 18.9% | [6] 6.95%

CCCCCCCCCCCCn1[nH]c(C)c(C(=S)SCCCCCCCC)c1=O
inactive: [1] -7.2% | [2] 1.05% | [3] -0.9% | [4] 1.45% | [5] 3% | [6] 7.3%

CC(=O)Nc1cc2cc(N)ccc2oc1=O
inactive: [1] -6.2% | [2] 0.4% | [3] 8.9% | [4] 10.4% | [5] 15.2% | [6] 16.6%

O=C(C[n+]1ccccc1Cl)c1ccc(I)cc1
inactive: [1] 18.2% | [2] 24.8% | [3] 53% | [4] 9.05% | [5] 19.9% | [6] 56.8%

CCCCCCCCS(=O)(=O)NC
inactive: [1] 0.95% | [2] -9.8% | [3] -8.75% | [4] -10% | [5] 16.4% | [6] 5.7%

CCN(CC)C(=O)NCCCCCCNC(=O)N(CC)CC
inactive: [1] -20.2% | [2] -36.8% | [3] -27.8% | [4] -20% | [5] -29.2% | [6] -23.6%

Cc1c([N+](=O)[O-])cc(C(C)(C)C)c(OC(=O)CCl)c1[N+](=O)[O-]
active: [1] 99.5% | [2] 99.7% | [3] 99.6% | [4] 99.2% | [5] 99.4% | [6] 99.5%

CN=NNc1ccccc1
inactive: [1] -1.4% | [2] 6.75% | [3] -6.45% | [4] -29.2% | [5] 14.8% | [6] -6.4%

Cc1ccc(Cl)c2c1C(=O)c1ccccc1C2=O
inactive: [1] 24.2% | [2] 7.65% | [3] 3.3% | [4] 14.8% | [5] 5.6% | [6] 23.9%

COc1ccc(C2N(NC(=O)c3ccncc3)C(=O)CS2(=O)=O)cc1F (configuration not stated)
inactive: [1] -3.95% | [2] -12.6% | [3] -11.8% | [4] -1.55% | [5] 0.75% | [6] 0.95%

CC(=O)OC1CCC2(C)C(=CCC3C2CCC2(C)C3CCC23SCCS3)C1 (configuration not stated)
inactive: [1] 24% | [2] -3% | [3] 4.25% | [4] -60.1% | [5] -2.9% | [6] 9.6%

C1COC2OCCOC2O1 (configuration not stated)
inactive: [1] 5.2% | [2] -2.05% | [3] 4.6% | [4] -2.55% | [5] 1.4% | [6] 0.7%

NNC(=O)c1ccc(Cl)c(Cl)c1
inactive: [1] -1.1% | [2] -13.3% | [3] -0.9% | [4] 2.85% | [5] -16.3% | [6] -23.8%

CC12NC(=O)NC1(C)NC(=O)N2 (configuration not stated)
inactive: [1] -8.85% | [2] -6.3% | [3] -35.9% | [4] -38.9% | [5] -29.6% | [6] 11.6%

c1ccc2nc3c(nc2c1)sc1nc2ccccc2n13
inactive: [1] 9.65% | [2] 3.4% | [3] -11.9% | [4] 10.9% | [5] 8.3% | [6] 17.1%

CCOC(CN=Cc1cccc2ccccc12)OCC
inactive: [1] -26.4% | [2] -1.4% | [3] -11.8% | [4] 46.7% | [5] -3.55% | [6] 18.6%

COC1CC(N=[N+]=[N-])C(OC(=O)c2ccccc2)C(CBr)O1 (configuration not stated)
inactive: [1] 22.4% | [2] 18.1% | [3] 22.6% | [4] -4.4% | [5] 7.4% | [6] 19.6%

Cc1ccc(Cc2nn(C)c(=O)n2N)cc1
inactive: [1] -7.1% | [2] -2.5% | [3] 18.6% | [4] -3% | [5] -13.1% | [6] -18.9%

CCCCNCCCNCCCC
inactive: [1] 4.95% | [2] -3.4% | [3] 0.65% | [4] -0.7% | [5] 25.5% | [6] 2.6%

Cc1ccc([N+](=O)[O-])cc1NC(=O)C(=O)Cc1occc(=O)c1O
inactive: [1] -12.6% | [2] -6% | [3] 0.65% | [4] -3.45% | [5] -8.85% | [6] -6.95%

CCN(CC)CCN1C(=O)c2cccc3c(N)c(OC)cc(c23)C1=O
inactive: [1] 47.5% | [2] -27.8% | [3] -20.8% | [4] -11.9% | [5] -24.2% | [6] -48.3%

CCCCCCc1cc(-c2cc(CCCCCC)nc(N)n2)nc(N)n1
inactive: [1] -4.25% | [2] 7.05% | [3] 0% | [4] 4.55% | [5] -9.1% | [6] 16.4%

O=C(O)c1cnc2cc3c(cc2c1Nc1cccc(Cl)c1)OCO3
inactive: [1] -2.25% | [2] -4.05% | [3] 4.45% | [4] -27.5% | [5] -8.6% | [6] -12.6%

CCN(CC)Cc1cc(Nc2ncnc3sc(C)c(C)c23)ccc1O
inactive: [1] 9.05% | [2] 9.95% | [3] 1.3% | [4] -13.2% | [5] -10.3% | [6] -15.7%

CCC(CCC(C)C)(SCC(N)=O)C(=O)O (configuration not stated)
inactive: [1] -4.75% | [2] -5.15% | [3] -26% | [4] -39.3% | [5] 0.2% | [6] -38%

Cc1ccc(Cc2ccc(CCc3ccc(Cc4ccc(C)cc4)cc3)cc2)cc1
inactive: [1] 10.2% | [2] 7.15% | [3] 18.6% | [4] 32.4% | [5] 12.2% | [6] 11.5%

COC(=O)CC1C2(C)C3=C(C)C(c4ccoc4)CC3OC2C2OC(=O)C3(C)C=CC(=O)C1(C)C23 (configuration not stated)
active: [1] 85% | [2] 84.2% | [3] 79.2% | [4] 81% | [5] 82% | [6] 90.3%

Clc1cc(Cl)nc(Cl)n1
inactive: [1] 2.4% | [2] -7.1% | [3] -4.95% | [4] 21.1% | [5] 4.6% | [6] -1.65%

C1CCC2CC(NC3=NCCO3)CCC2C1 (configuration not stated)
inactive: [1] 8.85% | [2] 21.1% | [3] 0.35% | [4] -7% | [5] 22.2% | [6] -85.6%

CC(C)(N)C(=O)O
inactive: [1] 1.2% | [2] 24.5% | [3] 24.6% | [4] -10.9% | [5] -12.1% | [6] -6.85%
